# Measured values from PubChem BioAssay AID588676 (Johns Hopkins Ion Channel Center, 2011).
# In all, about 310,000 compounds went through this assay and about 3,900 (1.3%) were called active.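 The calls were made as follows: active = calcium-response B-score plate-corrected more than 3 library SD below zero, starting fluorescence within 5 deviations, no agonist response on first addition; inactive = the rest.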 The sample as a whole holds a higher share of actives than the screen did.
# Biological target: Mas-related G-protein coupled receptor member X1 (Homo sapiens) (UniProt Q96LB2)
# Assay: blockade of BAM8-22-evoked MrgX1 calcium response – HEK293 cells, Fluo-4 calcium flux, primary screen (AID 588676);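 as to B-score: peak minus trough fluorescence over baseline after final BAM8-22 challenge near maximal dose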
# Conditions: Fluo-4, BAM8-22 antagonism, at 10 µM; active compounds read low
# Mas-related G-protein coupled receptor member X1 (Homo sapiens), sequence (Q96LB2 whole entry, looked up): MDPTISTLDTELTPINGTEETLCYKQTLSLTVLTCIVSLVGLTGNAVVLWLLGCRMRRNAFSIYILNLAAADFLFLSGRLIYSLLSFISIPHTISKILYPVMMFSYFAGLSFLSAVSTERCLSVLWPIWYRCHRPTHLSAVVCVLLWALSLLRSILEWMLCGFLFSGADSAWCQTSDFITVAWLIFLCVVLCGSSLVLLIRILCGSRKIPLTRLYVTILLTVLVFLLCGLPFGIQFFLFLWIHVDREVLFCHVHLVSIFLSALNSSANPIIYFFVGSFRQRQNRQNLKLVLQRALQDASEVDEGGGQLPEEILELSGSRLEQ
row,SMILES,B-score
1,COc1ccccc1OCC(=O)Nc1ccccc1C(=O)NC1CC1,inactive
2,CCOc1ccc(CC(=O)Nc2ccc(S(=O)(=O)Nc3cc(C)on3)cc2)cc1OCC,-7.96 (active)
3,CCOc1cc(C(=O)Nc2c(C)ccc3nsnc23)cc(OCC)c1OCC,inactive
4,COc1ccc(-c2noc(C(C)NS(=O)(=O)c3ccc(NC(C)=O)cc3)n2)cc1 (centres undefined),inactive
5,CCOC(=O)CC1C(=O)NCCN1c1nc2c(C)cccn2c(=O)c1/C=C1\SC(=S)N(C(C)CC)C1=O (centres undefined),inactive
6,O=c1[nH]snc1-c1c(Cl)cccc1Cl,inactive
7,CN1CCC(=O)N([C@H](CO)Cc2ccccc2)CC1,inactive
8,COC(=O)c1ccc2ccccc2c1OC1OC(CO)C(O)C(O)C1NC(C)=O (centres undefined),inactive
9,O=C(O)CN1c2cccc3cccc(c23)S1(=O)=O,inactive
10,CCc1cc2cc(OC)ccc2nc1SCC(=O)Nc1cc(OC)c(OC)cc1C(=O)O,inactive
11,Cc1ccc(S(=O)(=O)N2CCN(C(=O)COC(=O)c3c(C)cc(C)cc3C)CC2)c(C)c1,inactive
12,COc1ccccc1OCCNc1cc(N2CCOCC2)ccc1[N+](=O)[O-],inactive
13,CCOCCCn1c(NN)nc2ccccc2c1=O,inactive
14,COc1ccccc1C(=O)Nc1nc2nc(-c3ccccc3)cc(=O)n2[nH]1,inactive
15,COc1ccc(C(=S)Nc2ccccc2)cc1,inactive
16,CC1CCN(S(=O)(=O)c2nnc(NC(=O)COc3ccccc3F)s2)CC1,-4.6 (active)
17,CC(=O)OCCN(CCCn1c(-c2ccncc2)nc2ccccc21)c1nc(-c2ccc(C)cc2)cs1,inactive
18,Cc1ccc(S(=O)(=O)C(C#N)c2nc3ccccc3nc2N2CCCC2)cc1C (centres undefined),-6.25 (active)
19,O=C(Nc1ccccc1Cl)N1CCN(c2ccc3nncn3n2)CC1,-4.64 (active)
20,CCOC(=O)c1c(C)[nH]c(=S)c(C#N)c1-c1ccccc1,-6.66 (active)
21,CCOC(=O)c1ccc2[nH]c3c(c2c1)CCCC3NC=O (centres undefined),inactive
22,COc1cc2c(C(=O)N3CCN(C)CC3)c(CSc3ccccc3)n(C)c2cc1Br,inactive
23,O=C(c1cc(-c2ccccc2O)on1)N1CCCC1,inactive
24,C[C@@H](NC(=O)OC(C)(C)C)c1nnc(S(=O)(=O)Cc2ccccc2)o1,inactive
25,CCOc1ccc(C(C)=O)cc1COC(=O)CN1C(=O)NC2(CCCC2)C1=O,inactive
26,CCOC(=O)c1c(C)nc(-c2ccccc2)nc1NC(=O)C(C)C,inactive
27,Cc1nn(-c2ccccc2)c(=O)c2noc(C)c12,inactive
28,CCC(C)c1ccccc1N1CC(C(=O)N2CCN(S(=O)(=O)c3ccc(F)cc3)CC2)CC1=O (centres undefined),-7.31 (active)
29,CCOC(=O)Nc1ccc2c(c1)N(C(=O)CCCl)c1ccccc1[S@]2=O,inactive
